This is part of a sample that, as a whole, favours compounds with a hit. Of some 83,000 tested, about 20% had one in any assay.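 Each cell line was grown in a 96-well plate and treated with one concentration of compound for 48 hours. Values below 10 were considered active.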 Unmarked numbers belong to inactive results. The source made the active and inactive calls.
Assays:
Assay in all cases: NCI-60 one-dose screen, 48 h (100 = growth as untreated, 0 = no growth, -100 = all killed)
SK-MEL-2 melanoma = conditions: 10 µM unless noted
EKVX NSCLC = conditions: 10 µM
SN12C renal = conditions: 10 µM unless noted
UO-31 renal = conditions: 10 µM unless noted
TK-10 renal = conditions: 10 µM unless noted
ACHN renal = conditions: 10 µM unless noted
CAKI-1 renal = conditions: 10 µM unless noted
A498 renal = conditions: 10 µM unless noted
CCRF-CEM leukemia = conditions: 10 µM
MOLT-4 leukemia = conditions: 10 µM unless noted
SR leukemia = conditions: 10 µM unless noted
OVCAR-8 ovarian = conditions: 10 µM unless noted
OVCAR-5 ovarian = conditions: 10 µM unless noted
OVCAR-4 ovarian = conditions: 10 µM unless noted
SK-OV-3 ovarian = conditions: 10 µM unless noted
IGROV1 ovarian = conditions: 10 µM unless noted
OVCAR-3 ovarian = conditions: 10 µM unless noted
HS 578T breast = conditions: 10 µM unless noted
NCI/ADR-RES ovarian = conditions: 10 µM unless noted
RPMI-8226 leukemia = conditions: 10 µM unless noted

| Compound | growth (SK-MEL-2 melanoma) | growth (EKVX NSCLC) | growth (SN12C renal) | growth (UO-31 renal) | growth (TK-10 renal) | growth (ACHN renal) | growth (CAKI-1 renal) | growth (A498 renal) | growth (CCRF-CEM leukemia) | growth (MOLT-4 leukemia) | growth (SR leukemia) | growth (OVCAR-8 ovarian) | growth (OVCAR-5 ovarian) | growth (OVCAR-4 ovarian) | growth (SK-OV-3 ovarian) | growth (IGROV1 ovarian) | growth (OVCAR-3 ovarian) | growth (HS 578T breast) | growth (NCI/ADR-RES ovarian) | growth (RPMI-8226 leukemia) |
| --- | --- | --- | --- | --- | --- | --- | --- | --- | --- | --- | --- | --- | --- | --- | --- | --- | --- | --- | --- | --- |
| Cc1ccc(C(C)C)c(OCc2ccc(C(=O)N/N=C/c3cccc(O)c3O)cc2)c1 | 71.5% | 49.1% | 35% | 16.1% | 74% | 12.8% | 31.6% | 90.2% | 6.92% (active) | 7.88% (active) | 9.44% (active) | 23.7% | 70.3% | 27.8% | 66.1% | 40.8% | 20.4% | 76.8% | 1.46% (active) |  |
| CCCC(=O)NNc1[nH]c(-c2ccc(OC)cc2)cc1C(=O)OCC | 94.6% | 108% | 110% | 85.8% | -16.1% (active) | 73.1% | 91.1% | 95.8% | 5.87% (active) | 3.23% (active) | 106% | 110% | 95.7% | 117% | 113% | 18.1% | 90% | 97.7% | 106% |  |
| CCCCCCCCC/C(=N\NC(=O)c1ccncc1)c1ccc(O)c(O)c1O | 38.5% | 34.5% | 25.7% | 20.8% | 43.1% | 15.8% | 14.3% | 45% | 9.71% (active) | 15.5% | 6.56% (active) | 13.8% | 48.6% |  | 24.3% | 24.9% | 25.6% |  | 7.59% (active) | 27.1% |
| Nc1ccc(S(=O)(=O)c2ccc(NO)cc2)cc1 | 93.2% | 90.5% | 121% | 84.2% | 131% | 114% | 102% | 114% | 91.8% | 95.9% | 129% | 95.6% | 80.4% | 88.6% | 94.2% | 1.89% (active) | 131% | 97% | 90.3% |  |
| O=C(Nc1cccc(Cn2c(=O)[nH]c3ccc(Oc4ncccn4)cc3c2=O)c1)c1cccc(F)c1 | 74.3% | 78.6% | 78% | 58.9% | 81% | 80.9% | 89% | 66% | 75.7% | 54.7% |  | 78.7% | 96.1% | 73.9% | 83% | 78.2% | 84.1% | 92.8% | 104% | 52.3% |
| COC(c1ccccc1)C(Br)C(=O)c1ccccc1 (stereo not given) | 95.7% | 103% | 94.3% | 75.8% | 91.5% | 94.6% | 85% | 98.6% | 69.9% | 98% | 79.7% | 92.1% | 108% | 93.1% |  | 96.6% | 115% | 111% | 104% | 90.6% |
| COc1cc2c(c(OC)c1OC)C(=O)CC(c1cccc(C(=O)Nc3cccc(Br)c3)c1)O2 (stereo not given) | 73.8% | 85.1% | 71.7% | 51.3% | 109% | 89.1% | 85.3% | 76% | 45% | 48.8% |  | 55% | 95.7% | 82.7% | 82% | 83% | 87.7% | 91.5% | 84.7% | 46.8% |
| O=C(N/N=C/c1cc(Cl)ccc1O)C(=O)N/N=C/c1cc(Cl)ccc1O | 109% | 69.2% | 79.5% | 48.2% | 76.3% | 53.4% | 37.2% | 81.3% | 39.7% | 55.9% | 51.3% | 60.8% | 72.5% |  | 64.1% | 50.3% | 15.5% |  | 44.2% | 71.9% |
